Measurements as given in PubChem BioAssay (EPA / NIEHS).
Inconclusive results are not listed. Activity calls are given as the source filed them. How the source made its calls: active means hit-call score of the fitted dose curve at least 0.9, where 1 is the maximum; inconclusive means response in the unintended direction; inactive means score below 0.9. Where a SMILES comes first, the peptide text is derived from it. Bridges are numbered along the chain shown (N, C = ends). [ ]: non-standard residue; d: D form. The star is where a group is joined. Ileψ(thiazoline)Cys = CC[C@H](C)[C@H](N)C1=N[C@H](C(=O)*)CS1; dOrn = NCCC[C@@H](N)C(=O)O

Each compound was assayed against Cellular tumor antigen p53 (Homo sapiens) (UniProt P04637) (assay: TOX21_p53_BLA_p5_ratio: Tox21 HCT-116 p53 Agonism Beta-lactamase Assay, Ratio, Phase 5 (AID 2283599)).
Text: TOX21_p53_BLA_p5 is a cell-based, single-readout assay that uses HCT116, a human intestinal cell line, […] in a 1536-well plate.TOX21_p53_BLA_p5_ratio is an assay readout measuring reporter gene via receptor activity and designed using inducible reporter (beta lactamase induction) detected with GAL4 b-lactamase reporter gene. The signal is derived from the ratio of cleaved (ch2) to uncleaved (ch1) reporter gene substrate used as the measure of target activity.Data from the assay component TOX21_p53_BLA_p5_ratio was analyzed into 1 assay endpoint. This assay endpoint, TOX21_p53_BLA_p5_ratio, was analyzed in the positive analysis fitting direction relative to DMSO as the negative control and baseline of activity. Using a type of inducible reporter, gain-of-signal activity can be used to understand changes in the reporter gene as they relate to the gene TP53. Furthermore, this assay endpoint can be referred to as a primary readout, because this assay has produced multiple assay endpoints and this ratio serves a reporter gene function to understand target activity. To generalize the intended target to other relatable targets, this assay endpoint is annotated to the DNA binding intended target family, where the subfamily is tumor suppressor.
Thawing Method: Place 14 mL of pre-warmed thaw medium into a 15 mL of conical tub. Remove the vial of cells to be thawed from liquid nitrogen and thaw rapidly by placing at 37C in a water bath with gentle agitation for 1-2 minutes. Decontaminate the vial by wiping with 70% ethanol before opening in a biological safety cabinet. Transfer the vial contents drop-wise into 14 mL of thaw medium in a sterile 15-mL conical tub. Centrifuge cells at 900 rpm for 4 minutes and resuspend in thaw medium. Transfer contents to the T75 tissue culture flask containing Thaw Medium and place flask in a humidified 37C/5% CO2 incubator. Switch to growth medium at first passage.Propagation Method: Aspirate medium, rinse once in DPBS, add 0.25% Trypsin/EDTA and swirl to coat the cell evenly. Add an equal volume of Growth Medium to inactivate Trypsin after 2-3 minutes incubation at 37C. Centrifuge cells at 900 rpm for 4 minutes and resuspend in growth medium. Cell should be passage or fed at least twice a week.Assay Protocol: Harvest cells from culture in growth medium and resuspend in assay medium. 2.2 Dispense 4000 cells/5 uL/well into 1536-well black/clear bottom plates using a Multidrop dispenser. After the cells were incubated at 37C for 5 hours, 23 nL of compounds dissolved in DMSO were transferred to the assay plate by a PinTool resulting in a 217-fold dilution. Incubate the plates for 16 hours at 37C, 5% CO2. Add 1 uL of 6X LiveBLAzer FRET B/G (CCF4-AM) Substrate Mixture to each well using a BioRAPTR dispenser and incubate the plates at room temperature for 2 hours. Measure fluorescence intensity at 460 and 530 nm emission and 405 nm excitation by an Envision detector. Data is expressed as the ratio of 460nm/530nm emissions. Add 4 uL of Cell-titer Glo to each well using BioRAPTR and incubate the plates at room temperature for 2 hours. Measure fluorescence intensity by a VewLux plate reader.

Chain of Cellular tumor antigen p53 (Homo sapiens) (P04637 whole entry, looked up, the tested form may be a part): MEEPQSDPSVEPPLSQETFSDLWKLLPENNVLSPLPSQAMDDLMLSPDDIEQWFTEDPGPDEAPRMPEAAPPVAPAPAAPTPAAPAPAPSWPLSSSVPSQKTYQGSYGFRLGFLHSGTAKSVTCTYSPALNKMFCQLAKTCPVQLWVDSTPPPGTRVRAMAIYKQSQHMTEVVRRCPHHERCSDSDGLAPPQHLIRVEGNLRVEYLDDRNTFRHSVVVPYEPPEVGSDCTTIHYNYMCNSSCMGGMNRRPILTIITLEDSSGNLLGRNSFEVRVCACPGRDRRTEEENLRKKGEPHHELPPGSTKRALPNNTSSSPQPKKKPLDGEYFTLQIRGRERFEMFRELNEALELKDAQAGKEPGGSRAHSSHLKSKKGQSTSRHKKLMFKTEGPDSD

Row | SMILES | outcome | AC50
1 | CC1=C2[C@H](/C=C(\C)C(=O)O)CC[C@@H](C)[C@H]2CC1 | inactive | –
2 | COc1ccc2c(=O)c(C)c(-c3ccccc3)oc2c1CN(C)C | inactive | –
3 | CCc1nn(CCCN2CCN(c3cccc(Cl)c3)CC2)c(=O)n1CCOc1ccccc1 | inactive | –
4 | CO[C@H]1/C=C/O[C@@]2(C)Oc3c(C)c(O)c4c(O)c(cc(O)c4c3C2=O)NC(=O)/C(C)=C\C=C\[C@H](C)[C@H](O)[C@@H](C)[C@@H](O)[C@@H](C)[C@H](OC(C)=O)[C@@H]1C | inactive | –
5 | O=C1c2ccccc2C(=O)C1c1ccc2ccccc2n1 | inactive | –
6 | CCCCCCC1CCC(=O)O1 (stereo not given) | inactive | –
7 | C[C@@H]1NC(=O)[C@@H](N)CNC(=O)[C@H](C2CCNC(N)=N2)NC(=O)/C(=C/NC(N)=O)NC(=O)[C@H](CNC(=O)C[C@@H](N)CCCN)NC1=O (stereo not given in full) | inactive | –
8 | CN(C)CCn1nnnc1SCC1=C(C(=O)O)N2C(=O)[C@@H](NC(=O)Cc3csc(N)n3)[C@H]2SC1 | inactive | –
9 | CC(C)Oc1ccc2c(=O)c(-c3ccccc3)coc2c1 | inactive | –
10 | CCCCN1CCCC[C@H]1C(=O)Nc1c(C)cccc1C | inactive | –
11 | CC(C(=O)O)c1ccc(C(=O)c2ccccc2)s1 (stereo not given) | inactive | –
12 | COC(=O)c1ccccc1 | inactive | –
13 | Nc1ncnc2c1ncn2[C@@H]1O[C@H](CO)[C@@H](O)[C@H]1O | inactive | –
14 | COc1ccc(CNCC(O)COc2ccc3[nH]c(=O)ccc3c2)cc1OC (stereo not given) | inactive | –
15 | CC(NNC(=O)c1ccccc1)c1ccccc1 (stereo not given) | inactive | –
16 | C[N+]1([O-])CCOCC1 | inactive | –
17 | CN1C(C)(C)CCCC1(C)C | inactive | –
18 | COC(C)(OC)OC | inactive | –
19 | O=C(O)c1cc(N=Nc2ccc([N+](=O)[O-])cc2)ccc1O | inactive | –
20 | CC1(S(=O)(=O)O)CC(=O)c2ccccc2C1=O (stereo not given) | – | 36.7 µM (active)

Row | SMILES | outcome | AC50
21 | CC(C)=C1CC[C@@H](C)CC1=O | inactive | –
22 | CC[C@H](C)[C@H](N)C1=N[C@H](C(=O)N[C@@H](CC(C)C)C(=O)N[C@H](CCC(=O)O)C(=O)N[C@H](C(=O)N[C@H]2CCCCNC(=O)[C@H](CC(N)=O)NC(=O)[C@@H](CC(=O)O)NC(=O)[C@H](Cc3cnc[nH]3)NC(=O)[C@@H](Cc3ccccc3)NC(=O)[C@H]([C@@H](C)CC)NC(=O)[C@@H](CCCN)NC2=O)[C@@H](C)CC)CS1 ({Ileψ(thiazoline)Cys}-L[dE]IK[dOrn]I[dF]H[dD]N; lactam 4-C) | inactive | –
23 | CN(C)CCOC(c1ccc(Cl)cc1)c1ccccn1 (stereo not given) | inactive | –
24 | CC1Cc2ccccc2N1NC(=O)c1ccc(Cl)c(S(N)(=O)=O)c1 (stereo not given) | inactive | –
25 | O=C1OC(=O)c2cc([N+](=O)[O-])ccc21 | inactive | –
26 | CCOC(=O)C1=C(C)NC(C)=C(C(=O)OC)C1c1cccc([N+](=O)[O-])c1 (stereo not given) | inactive | –
27 | NCC[C@H](O)C(=O)N[C@@H]1C[C@H](N)[C@@H](O[C@H]2O[C@H](CN)[C@@H](O)[C@H](O)[C@H]2O)[C@H](O)[C@H]1O[C@H]1O[C@H](CO)[C@@H](O)[C@H](N)[C@H]1O | inactive | –
28 | O=C1NC(=O)[C@@H]2CC=CC[C@H]12 | inactive | –
29 | CC/C=C\CC/C=C/C(OCC)OCC | inactive | –
30 | CC1=C2[C@@H]([C@H](C)CC[C@H]2/C=C(\C)C(=O)O)[C@H](O)C1 | inactive | –
31 | CC(=O)c1cc(C)oc1C | inactive | –
32 | CC(=O)OC[C@H]1O[C@@H](n2ncc(=O)[nH]c2=O)[C@H](OC(C)=O)[C@@H]1OC(C)=O | – | 2.02 µM (active)
33 | O=P(O)(O)C(Sc1ccc(Cl)cc1)P(=O)(O)O | inactive | –
34 | CC1=C(C)C(=O)C(CCCCC#CCCCC#CCO)=C(C)C1=O | inactive | –
35 | CCCc1ccc(C(=O)O)cc1 | inactive | –
36 | O=S(O)CO | inactive | –
37 | c1ccc([C@H]2CN3CCSC3=N2)cc1 | inactive | –
38 | Cc1ccc(S(=O)(=O)NC(=O)NN2CC3CCCC3C2)cc1 (stereo not given) | inactive | –
39 | C=C1C[C@@]23CC[C@H]4[C@@](C)(CCC[C@@]4(C)C(=O)O[C@@H]4O[C@H](CO)[C@@H](O)[C@H](O)[C@H]4O)[C@@H]2CC[C@]1(O[C@@H]1O[C@H](CO)[C@@H](O)[C@H](O[C@@H]2O[C@H](CO)[C@@H](O)[C@H](O)[C@H]2O)[C@H]1O[C@@H]1O[C@H](CO)[C@@H](O)[C@H](O)[C@H]1O)C3 | inactive | –
40 | CC(=O)O[C@H]1C[C@@H]2CC[C@@H]3[C@H](CC[C@@]4(C)[C@H]3C[C@H](N3CC[N+](C)(C)CC3)[C@@H]4OC(C)=O)[C@@]2(C)C[C@@H]1N1CC[N+](C)(C)CC1 | inactive | –
